Each structure is given as a SMILES string. Records with an inconclusive call do not appear. A number with no mark means an inactive call. Calls come from the whole dose curve; as a rule, active = well fitted inhibition curve with a large enough effect; inconclusive = small, poorly fitted or top-dose-only effect; inactive = flat fitted curve, though single readings scatter.
% is set by controls: 0 for no effect and ±100 for the full control effect.

The assay deals with KB-3-1. Nature of the assay: Cytotoxic Profiling of Annotated Libraries Using Quantitative High-Throughput Screening (AID 1296008). Note: nearly all actives have a fitted effect of over 60% in size. The conditions noted are these: Five cell lines viability, CellTiter-Glo ATP luminescence, 48-72 h; max response: hits give low values. The method in brief:
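Cytotoxicity was measured as CellTiter-Glo ATP luminescence, read after 10 min at room temperature. Compound treatment of the cells lasted 48 or 72 hr at 37 degrees Celsius in a qHTS format.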
Consider `CO/N=C(\C(=O)N[C@@H]1C(=O)N2C(C(=O)O)=C(CSC(=O)c3ccco3)CS[C@H]12)c1csc(N)n1`, for which the max response is 1.31%.
The value for `O=[n+]1ccn([O-])c2ccccc21` was -0.645%; that for `CC[C@@H]1/C=C(\C)C[C@H](C)C[C@H](OC)[C@H]2O[C@@](O)(C(=O)C(=O)N3CCCC[C@H]3C(=O)O[C@H](/C(C)=C/[C@@H]3CC[C@@H](Cl)[C@H](OC)C3)[C@H](C)[C@@H](O)CC1=O)[C@H](C)C[C@@H]2OC` was -9.83%.

Values taken from PubChem BioAssay (NCATS).
